Screening data: PubChem, The Scripps Research Institute Molecular Screening Center
Hits are enriched below; roughly 3.5% of the tested compounds scored in any of these assays.
MITF inh – MITF inhibitors, primary screen, biochemical, AlphaScreen, human | Microphthalmia-associated transcription factor (Homo sapiens), O75030 | AlphaScreen MITF homodimerization, bead proximity signal | inhibition, % at 2.6 µM | hit rate 0.91% among 650,000; in the data active = inhibition above about 50%;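 note: 0% = vehicle wells with protein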
GPR151 ag – activators of human GPR151, primary screen, cell-based, PathHunter beta-arrestin, luminescence. PathHunter beta-arrestin GPR151 cells. activation, % at 11.2 µM. hit rate 1% among 650,000; in the data active = activation above about 4.9%;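 note: 0% = median of compound wells and 100% = cells with positive control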
FBW7 act – FBW7 E3 ligase activators, primary screen, biochemical, AlphaScreen, human | F-box/WD repeat-containing protein 7 (Homo sapiens), Q969H0 | AlphaScreen FBW7–phospho-cyclin E peptide binding, activator screen | normalized activity (activation), % at 26.1 µM | hit rate 0.13% among 650,000 | AID 1259310, 2017; in the data active = normalized activity above about 1.9%;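 note: purified mutant Fbw7 with reduced substrate affinity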
Target sequence (Q969H0 whole entry, looked up): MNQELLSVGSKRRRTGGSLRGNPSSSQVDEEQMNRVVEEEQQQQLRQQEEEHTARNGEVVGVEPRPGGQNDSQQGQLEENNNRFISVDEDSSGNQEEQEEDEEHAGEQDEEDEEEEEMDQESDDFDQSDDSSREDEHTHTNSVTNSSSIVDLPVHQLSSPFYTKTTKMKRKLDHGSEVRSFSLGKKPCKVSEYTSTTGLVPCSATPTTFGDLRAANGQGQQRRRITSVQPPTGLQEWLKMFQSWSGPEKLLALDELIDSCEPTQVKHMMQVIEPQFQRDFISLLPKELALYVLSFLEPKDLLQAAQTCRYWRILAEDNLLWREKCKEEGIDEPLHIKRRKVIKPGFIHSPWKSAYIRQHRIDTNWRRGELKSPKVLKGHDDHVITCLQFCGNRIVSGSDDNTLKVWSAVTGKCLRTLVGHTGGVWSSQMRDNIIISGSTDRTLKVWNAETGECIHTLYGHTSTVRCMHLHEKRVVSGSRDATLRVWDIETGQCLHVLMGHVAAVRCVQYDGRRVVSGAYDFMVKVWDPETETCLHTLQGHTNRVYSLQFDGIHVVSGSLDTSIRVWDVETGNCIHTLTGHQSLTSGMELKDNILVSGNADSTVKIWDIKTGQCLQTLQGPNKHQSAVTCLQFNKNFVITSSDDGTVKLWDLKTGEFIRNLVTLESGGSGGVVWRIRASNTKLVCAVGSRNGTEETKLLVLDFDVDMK
TEAD-YAP block – TEAD-YAP interaction inhibition, primary screen, TEAD-YAP interaction inhibitor project, luminescence, HEK-TIYL cells | TEAD-Gal4/YAP UAS-luciferase luminescence | inhibition, % at 9.12 µM | hit rate 1.4% among 640,000; in the data active = inhibition above about 32%;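 note: 0% = median of test compound wells and 100% = reference inhibitor wells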
Active calls of the source: *; nt = no result given.

SMILES	MITF inh	GPR151 ag	FBW7 act	TEAD-YAP block
C/C(=N\NC(=O)c1ccc(O)cc1)c1ccc(F)cc1	7	2	0	-12
O=C1OC(c2ccc([N+](=O)[O-])cc2)=N/C1=C\c1ccccc1	9	-1	0	-4
CCCCOc1ccc(C(=O)Nc2c(C(N)=O)oc3ccccc23)cc1	8	-2	0	4
N#Cc1ccccc1OCC(=O)NC(=O)NC1CCCC1	-2	-6	0	62*
c1ccc(CSC2=NCCS2)cc1	-2	0	0	-19
CCOC(=O)c1[nH]c(C)c(C(=O)Nc2cccc(C)c2C)c1C	8	1	0	42*
COc1ccc(OC)c(C2CNC(=O)C2)c1 (stereo unspecified)	0	0	0	2
COc1ccc(Cc2nnc(Nc3cccc(Cl)c3)[nH]c2=O)cc1	3	1	0	34*
Cc1nnc(SCC(=O)c2cc(C)n(CC3CCCO3)c2C)s1 (stereo unspecified)	5	0	0	41*
Cc1cc2c(NC3CCCC(C)C3C)ncnc2s1 (stereo unspecified)	7	1	0	-1
Cc1cc(C)c(CSc2nnnn2-c2ccc(C(N)=O)cc2)c(C)c1	19	-2	0	61*
CCOC(=O)C1CCN(CC(O)COc2ccc3c(c2)CCC3)CC1 (stereo unspecified)	20	1	1	4
COc1cccc(C2=CC(c3ccc(OC)cc3OC)n3ncnc3N2)c1 (stereo unspecified)	3	-1	0	40*
C=CCn1cnc2scc(-c3cccc([N+](=O)[O-])c3)c2c1=O	-15	-1	0	-9
O=C(O)COc1ccc(NC(=O)COc2ccc(Cl)cc2)cc1	3	2	0	9
CC1CCC/C(=N/NC(=O)c2cc(O)cc(O)c2)C1 (stereo unspecified)	3	0	0	-3
Clc1cccc(-c2cnn3c(N4CCOCC4)ccnc23)c1	18	-2	0	77*
Cc1ccnc(NC(c2ccc(Cl)cc2)c2ccc3cccnc3c2O)c1 (stereo unspecified)	13	1	-1	84*
CC(=O)N1CCSc2cc(S(=O)(=O)N3CCC(Cc4ccccc4)CC3)ccc21	13	1	1	55*
O=C1c2cccnc2C(=O)N1c1ccc(Oc2ccccc2)cc1	21	0	0	-29
OCc1ccccc1-c1cnc2ccc(NCC3CC3)nn12	6	0	0	-2
Cc1ccc(S(=O)(=O)N2CCOCC2)c(C)c1N1CCCC1=O	7	-1	0	5
CC1=NOC(=O)/C1=C\c1ccc(-c2ccc(Cl)c(C(=O)O)c2)o1	15	0	0	-1
CC(=O)N1c2ccccc2NC2=C(C(=O)CCC2)C1c1ccccc1 (stereo unspecified)	2	-1	0	37*
COC(=O)c1ccc2nc(-c3ccc(F)cc3)cn2c1	3	-9	0	42*
SMILES	MITF inh	GPR151 ag	FBW7 act	TEAD-YAP block
O=C(NCCOc1ccccc1)c1csc(Nc2ccc(-n3ccnc3)cc2)n1	15	2	0	45*
COC(=O)c1ccc(C(=O)N2CCC[C@@H]3CN(Cc4ccsc4)CC[C@H]32)cc1	9	-1	0	3
COc1ccccc1OCc1nc2ccc(-c3cn[nH]c3C)cc2c(=O)[nH]1	10	-1	0	38*
Cc1ccccc1-n1nc2c(c1NC(=O)c1ccc(Br)cc1)CSC2	7	0	0	7
CCOC(=O)C1=CS/C(=C2/C(=S)C(C)(C)Nc3c(OCC)cccc32)S1	53*	0	0	-5
CC(C)n1nccc1-c1nnc(NC(=O)C(C)(C)Oc2ccc(Cl)cc2)o1	31	0	-1	37*
CCOc1ccc(NC(=O)CSC2=C(C#N)C(c3cccs3)C(C(=O)Nc3ccccc3C)=C(C)N2)cc1 (stereo unspecified)	-2	0	0	19
COc1cc(C(=O)N2N=C(c3ccccc3)CC2c2ccccc2)cc(OC)c1OC (stereo unspecified)	-1	0	0	53*
COc1cc(/C=C2\Oc3c(ccc(O)c3CN3CCCCC3)C2=O)cc(OC)c1OC	13	2	0	32*
NC(=O)c1sc2nc3c(c(-c4ccco4)c2c1N)CCCCC3	-11	0	0	40*
CCOC(=O)c1c(C)c(C(=O)Nc2cc(C)ccc2OC)c(C)n1CC	3	1	0	41*
N#Cc1cccc(CN2C(=O)C(F)(F)Oc3ncccc32)c1	-14	-2	0	-8
COc1ccc2cc3c(N)nn(C(=O)c4ccc(F)cc4)c3nc2c1	11	1	0	36*
COc1ccccc1C(=O)N/N=C(\N)c1cc2c(ccc3ccccc32)oc1=O	-7	0	0	1
COc1ccc([N+](=O)[O-])cc1NC(=O)CN(c1cc(Cl)ccc1OC)S(C)(=O)=O	12	-2	0	0
Cc1cnc(CNc2cc(-c3ccccc3F)nc(-c3cccnc3)n2)nc1	15	0	0	43*
COc1ccc(C(=O)Nc2ccncc2)cc1[N+](=O)[O-]	-9	0	0	7
CC(C)CC1=NN(C(=O)c2ccc(O)cc2)C(O)(C(F)(F)F)C1 (stereo unspecified)	2	4	0	2
CCN1CCN(CCOc2ccccc2-c2ccccc2)CC1	44	-2	0	7
CCOc1ccc(C2CC(=O)c3c([nH]c(C(=O)OC)c3C)C2)cc1OC (stereo unspecified)	13	0	0	-12
Cc1ccc2[nH]c3c(c2c1)CCCC3NC(N)=O (stereo unspecified)	5	0	0	-2
S=C(NCc1ccco1)N1CCN(Cc2ccccc2)CC1	1	1	0	-5
Cc1nccn1CCNC(=O)c1cccn(C)c1=O	7	1	0	0
O=C(O)COc1ccccc1/C=N/Nc1nc2ccccc2s1	15	-3	0	-10
CCc1n[nH]c(=S)n1/N=C/c1ccc(F)cc1	4	-1	0	-9
CCOC(=O)c1cc2c3c(c1)C1C=CCC1C(c1ccc(F)cc1)N3CC1CC=CC21 (stereo unspecified)	6	-2	0	5
CCc1ccccc1NC(=O)c1ccc(NCc2ccccc2OC)c([N+](=O)[O-])c1	4	0	0	43*
CN(C)CCNc1nc(-c2ccc(C(C)(C)C)cc2)nc2ccccc12	9	-1	0	37*
